CYP2C19 inhib = human CYP2C19 inhibition. P33261. CYP2C19 Supersomes, luciferin-H EGE luminescence, 30 min. inhibition, % at 5 µM. 96,000 compounds, 21% hits. AID 778;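 active = CYP2C19 inhibition above a set limit at 5 µM in the primary screen, cut at about 50% in these data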
CYP2C9 inh = blocks human cytochrome P450 2C9; P11712; CYP2C9 Supersomes, luciferin-H conversion, luminescence; inhibition, % at 5 µM; 96,000 compounds, 20% hits;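 active = blocking of liver enzyme CYP2C9 beyond about 50% at 5 µM, limit read from the data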
CYP2C19 act = cytochrome P450 2C19 (human) activation; P33261; activation factor at 5 µM; 96,000 tested, under 10 active; recombinant CYP2C19, luciferin-H EGE luminescence; active compounds read high; 0 = fully inhibited enzyme, 1 = untreated enzyme;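 active = activation factor of at least 2 at 5 µM in the primary screen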
Cav3 T inh = inhibitors of human Cav3.2 T-type calcium channel; AID 449739; B-score at 10 µM; Cav3.2-expressing cells, Fluo-4 calcium fluorescence FDSS; active compounds read low; 100,000 compounds, 4% hits;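 active = single-dose well whose peak fluorescence ratio is a statistical outlier from its plate by either plate-standardised score or position-corrected B-score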
CYP2C9 activ = CYP2C9 (human) activation. recombinant CYP2C9, luciferin-H conversion, luminescence; active compounds read high; factor 1 = untreated enzyme, 0 = blocked. activation factor at 5 µM. 96,000 compounds, 1.4% hits;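 active = activation factor of 2 or more for CYP2C9 at a 5 µM dose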
Each line names hits and unclear results; the compound was inactive in the other large screens. Rows were chosen to be rich in hits. Some 27% of all compounds tested hit in one or more screens of this group.

COC(=O)c1cn(C(=O)c2cccs2)c2ccccc12	CYP2C9 inh 59.3
NC(=O)c1sc2cc(C(F)(F)F)cnc2c1-c1cccs1	none (no result: Cav3 T inh)
CCN1C(=O)/C(=C2/Sc3ccc(OC)cc3N2C)SC1=Nc1cccc(O)c1	CYP2C9 inh 55
Cc1ccc(C(=O)Nc2nc(=O)n(C(=O)c3ccccc3C)s2)cc1	CYP2C9 inh 82, Cav3 T inh -7.4
O=C(O)C1CCCCN1S(=O)(=O)c1ccccc1 (stereo not given)	none
CCN(CC)S(=O)(=O)c1ccc(C(=O)OCn2nnc3ccccc3c2=O)cc1	CYP2C9 inh 78
Cc1n[nH]c(C)c1S(=O)(=O)NCCc1ccc(Cl)cc1	none
CCn1cnc2sc(C(=O)N3CCN(Cc4ccc5c(c4)OCO5)CC3)c(C)c2c1=O	CYP2C19 inhib 85.2, CYP2C9 inh 75.3 (no result: Cav3 T inh)
N=c1oc2c3c4c(cc2cc1C(=O)Nc1ccccc1)CCCN4CCC3	Cav3 T inh -11
CCCn1cnc2c1c(=O)n(CCCCC(C)=O)c(=O)n2C	none (no result: CYP2C19 inhib, CYP2C9 inh, CYP2C19 act, CYP2C9 activ)
CCOc1ccc(-c2nnn(CC(=O)N3CCCC3)n2)cc1OCC	none (no result: CYP2C19 inhib, CYP2C9 inh, CYP2C19 act, CYP2C9 activ)
CCCOc1ccc(-c2nnn(CC(=O)c3c[nH]c4ccccc34)n2)cc1	none
NNS(=O)(=O)c1ccc(Cc2ncc(C(F)(F)F)cc2Cl)s1	CYP2C19 inhib 70
CCN1CCc2c(C#N)c(N3CCCCC3)nc(NCc3ccccc3)c2C1	CYP2C9 inh 70
CC1CCCCN1CCNS(=O)(=O)c1ccc2c(c1)oc(=O)n2C (stereo not given)	none
COc1ccc(N(C(=O)c2ccco2)S(=O)(=O)c2cc(OC)ccc2OC)cc1	CYP2C9 inh 72
Cc1cc(NC(=O)C2CCCN2C(=O)Nc2c(C)cccc2C)ccc1-n1cnnn1 (stereo not given)	none (no result: CYP2C19 inhib, CYP2C9 inh, CYP2C19 act, CYP2C9 activ)
Cc1csc(NC(=O)CSc2nnc(Cc3cccn3C)n2CCc2ccccc2)n1	Cav3 T inh -8.43
CN(C)c1ccc(C(=O)OCc2ccc(Br)cc2)cc1	none
N#CC1(c2ccccc2)CCCN1C(=O)c1ccccc1Br (stereo not given)	none
N#Cc1ccccc1Cn1cc(C#N)c2ccccc21	none (no result: CYP2C19 inhib, CYP2C9 inh, CYP2C19 act, CYP2C9 activ)
CCCCCCCCOC(=O)C1=C(C)Nc2nnnn2C1c1cccs1 (stereo not given)	CYP2C19 inhib 76, CYP2C9 inh 94
CCn1c(SCC(=O)N2CCCC2)nnc1-c1ccc(N)cc1	none (no result: CYP2C19 inhib, CYP2C9 inh, CYP2C19 act, CYP2C9 activ)
CCCc1cc(NCCCCO)n2c(nc3ccccc32)c1C#N	none
CC(=O)Nc1nonc1NC(=O)CSc1ccccn1	none
CC1CCCCN1Cc1cnc(Cl)s1 (stereo not given)	none (no result: Cav3 T inh)
CCOC(=O)N1CCN(C(=O)COc2ccc(S(=O)(=O)NC3CCCCC3)cc2C)CC1	none
CCOC(=O)c1cnc(SCC(=O)c2ccc(C)cc2)nc1N	none (no result: CYP2C19 inhib, CYP2C9 inh, CYP2C19 act, CYP2C9 activ)
CCc1ccc(-c2nn(-c3cc(Cl)ccc3[N+](=O)[O-])c(=O)c3ccccc23)cc1	Cav3 T inh -3.6
CC(C)(C)C(=O)[C@H]1[C@H](c2ccccc2)[C@@]2(N=C(c3ccccc3)OC2=O)C2c3ccccc3C=NN21 (stereo not given in full)	CYP2C19 inhib 53
O=C(CSc1nnc(Cc2cccs2)n1Cc1ccco1)Nc1ccc(Br)cc1	CYP2C19 inhib 88.8, CYP2C9 inh 93.0, Cav3 T inh -4
CCC(c1nnnn1Cc1ccco1)N(CCN1CCOCC1)Cc1cc2cc(C)ccc2[nH]c1=O (stereo not given)	none (no result: Cav3 T inh)
Fc1cccc2sc(N3CCOCC3)nc12	none (no result: CYP2C19 inhib, CYP2C9 inh, CYP2C19 act, CYP2C9 activ)
Cc1c(C(=O)NCCc2ccc3c(c2)OCCO3)oc2ccccc12	CYP2C19 inhib 86, CYP2C9 inh 82, Cav3 T inh -7
Cc1ccc(NC(=O)COc2ccc(/C=N/NC(=O)CSCc3ccccc3)cc2)cc1	none
CSc1cc(-c2ccc(Cl)cc2)c(C(=O)NN)s1	CYP2C19 inhib 70, CYP2C9 inh 65
CCOC(=O)/C(C(N)=NCCO)=C(/O)c1ccccc1	none
Cc1ccc(NC(=O)N(Cc2cccnc2)Cc2ccco2)cc1C	CYP2C19 inhib 96, CYP2C9 inh 78
CN(C)CCCOC(=O)CCc1ccccc1	none
CCN(CC)S(=O)(=O)c1cccc(C(=O)NC2CCCCC2)c1	CYP2C9 inh 57.6
O=C(NCC1COc2ccccc2O1)c1ccc(NC(=O)c2ccco2)cc1 (stereo not given)	none
COc1ccccc1N1CCN(C(=O)c2oc3ccccc3c2C)CC1	none (no result: Cav3 T inh)
Cc1nc(NC(=O)CSc2nc3cccnc3n2Cc2ccccc2)sc1C	CYP2C19 inhib 63.2, CYP2C9 inh 58.7
Cc1nnc(NC(=O)C2c3ccccc3Oc3ccccc32)s1	none (no result: CYP2C19 inhib, CYP2C9 inh, CYP2C19 act, CYP2C9 activ)
CC1=C(C(=O)NCc2ccccc2)C(c2ccc(C)o2)n2ncnc2N1 (stereo not given)	none
Cc1cc(C)c(C(=O)COC(=O)[C@H](C)Nc2ccc(C(F)(F)F)cc2[N+](=O)[O-])c(C)c1	CYP2C19 inhib 79, CYP2C9 inh 90, Cav3 T inh -4.4
O=C(CN1C(=O)CC(c2ccco2)Sc2ccccc21)Nc1ccc2c(c1)OCCO2 (stereo not given)	CYP2C19 inhib 88
CC(=O)CCc1c[nH]c2c(C(=O)O)cccc12	none
CCOC(=O)C1CCN(C(=O)Nc2ccc(OC)c(OC)c2)CC1	none
Cc1occc(=O)c1OC(=O)Nc1ccccc1	none
CCOC(=O)c1c(CC(C)C)csc1NC(=O)CCl	CYP2C9 inh 62 (no result: Cav3 T inh)
COC(=O)c1cccc(NC(=O)CSc2nnc(COc3ccccc3)n2C)c1	none
COc1cc(/C=C(\C#N)c2nc3ccccc3[nH]2)ccc1Oc1ccc([N+](=O)[O-])cn1	none
COc1ccc(-c2oc3ccccc3c(=O)c2OC(=O)c2ccc(C)cc2)cc1	CYP2C19 inhib 84, CYP2C9 inh 89
Cc1ccc(-c2csc(NC(=O)c3cccc(S(=O)(=O)N4CCN(C)CC4)c3)n2)cc1	CYP2C19 inhib 97
O=C(c1ccco1)N1CCN(C(=O)c2cc3sccc3n2Cc2ccccc2)CC1	CYP2C9 inh 88.9
Cc1ccc(S(=O)(=O)Nc2nc3ccccc3s2)cc1	none
CC1CCCCC1NC(=O)COn1nnc2ccc(Cl)cc21 (stereo not given)	CYP2C19 inhib 97.9
CN1CCN(c2ccc([N+](=O)[O-])cc2C(=O)c2ccc(Cl)cc2)CC1	CYP2C19 inhib 58.0
O=c1[nH]c(SCc2ccccc2Cl)nc2c1CCCC2	none
COc1ccc(OC)c(CCNC(=O)CC2Oc3ccc(C)cc3NC2=O)c1 (stereo not given)	none
CC(=O)C1=C(O)C(=O)N(c2cc(C(C)(C)C)on2)C1c1ccc(Br)cc1 (stereo not given)	Cav3 T inh -5.92
O=C(c1cccc(F)c1)N1CCN(C(=O)c2cc3ncc(Br)cn3n2)CC1	none
Cc1ccc(-c2nc3cnccn3c2Nc2ccc3c(c2)OCO3)o1	CYP2C19 inhib 97, CYP2C9 inh 82
O=C1CCC(/C=C/c2ccccc2)=NN1Cc1ccccc1Cl	none
O=C(Nc1ccccc1N1CCOCC1)c1ccc2ccccc2n1	none

Screens as filed in PubChem BioAssay.
